About 1,300 (0.41%) of roughly 320,000 compounds were called active. Roughly 3% stayed inconclusive and do not appear here. How the calls were made is not given here. A selection follows. Results with a measured potency or affinity are listed apart.
Test: growth inhibition of non-replicating M. tuberculosis (AID 488890);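 further: plate controls were DMSO cells for no effect and high antibiotic wells for full effect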
Conditions: Mycobacterium tuberculosis non-replicating, at 25 µM, stronger effect = higher value

Compound | inhibition [%]
O=[N+]([O-])c1ccc(OCCCCN2CCc3ccccc3C2)cc1 | 57.5
COc1ccc(OCCCN2CCc3ccccc3C2)cc1 | 46.6
Cc1ccc2nc(N=C(N)N)nc(C)c2c1 | 30.9
Cc1cc2nc(/N=C(\N)NC(=O)N3c4ccccc4Sc4ccccc43)nc(C)c2cc1C | -20.4
Cc1ccc2nc(/N=C(\N)NC(=O)N3c4ccccc4Sc4ccccc43)nc(C)c2c1 | 10.2
Cc1nc(/N=C(\N)NC(=O)c2ccccc2)nc2ccccc12 | -4.45
Cc1ccccc1Cn1cc(S(=O)(=O)c2ccc(C(C)C)cc2)c(=O)c2cc3c(cc21)OCO3 | 11.4
Cc1ccc(S(=O)(=O)NC(CCc2ccccc2)CC(=O)C(C)(C)C)cc1 (stereo unspecified) | 0.24
CCOC(=O)CN1C2=NCCCN2c2ccccc21 | 15.4
O=C(Cc1ccc(Cl)cc1)Nc1cccnc1 | 30.9
O=C(O)c1ccccc1Nc1cc(Cl)c2nonc2c1[N+](=O)[O-] | 71.1
O=C(O)c1ccc(Nc2cc(Cl)c3nonc3c2[N+](=O)[O-])cc1 | 76
CC(NC(=O)c1cc(S(=O)(=O)N2CCOCC2)ccc1N1CCCC1)c1ccc(Cl)c(Cl)c1 (stereo unspecified) | 4.97
Cc1cccc(Cn2c(N3CCN(C)CC3)nc3c2c(=O)n(C)c(=O)n3C)c1 | -18
CCOC(=O)c1c(NC(=O)COC(=O)c2nccnc2N)sc2c1CCC2 | 26.4
CCOC(=O)c1c(NC(=O)COC(=O)c2ccccn2)sc(C)c1C | 37
Cc1ccc(CN2C(=O)CSC2c2ccccc2F)cc1 (stereo unspecified) | 10.3
CCCCCCn1c(COc2ccccc2F)nnc1SCC(=O)c1c(N)n(C)c(=O)n(C)c1=O | -10.3
CC1=CS(=O)(=O)CC1Sc1nc(C)n[nH]1 (stereo unspecified) | -1.03
Cc1ccc(O)c(C(=O)c2cnc3c(c2)c(=O)n(C)c(=O)n3C)c1 | -3.64
O=C(Cn1ccc2cc(S(=O)(=O)N3CCCC3)ccc21)NCc1ccco1 | 21.9
CN1C(=O)N(C)c2ccc(Br)c3cccc1c23 | 6.26
CN1C(=O)N(C)c2cccc3cccc1c23 | 0.15
OCC1(Cc2ccccc2)CCN(Cc2cnc(-c3cccc4ccccc34)nc2)CC1 | 4.25

Compound | inhibition [%]
CCC(C)NC(=O)Cn1c(=O)sc2ccccc21 (stereo unspecified) | 1.3
Cc1ccc2cccc(OCC(=O)Nc3cccc(S(=O)(=O)N4CCCC4)c3)c2n1 | 4.51
O=C(CSc1nc2ccccc2nc1N1CCOCC1)Nc1ccccc1F | 6.49
CCN(CC(=O)Nc1ccc(NC(C)=O)cc1)C(=O)c1cc(CN2C(=O)c3ccccc3C2=O)ccc1OC | -15
Cc1c(Cl)cccc1NC(=S)N(C)CCC#N | -8.13
COc1ccc(C(=O)C2CCCN(Cc3ccccn3)C2)c(OC)c1 (stereo unspecified) | 21.8
COc1ccc(C(=O)C2CCCN(Cc3cccc(C)n3)C2)c(OC)c1 (stereo unspecified) | 19.9
COc1cccc(C(=O)C2CCCN(Cc3cccc(C)n3)C2)c1 (stereo unspecified) | 37.8
COc1cccc(C(=O)C2CCCN(Cc3ccccn3)C2)c1 (stereo unspecified) | 23
CCOc1ccccc1N1CCN(C(=O)c2cc[n+]([O-])cc2)CC1 | 15.7
CC(=O)Nc1ccc(S(=O)(=O)NCCc2csc(C)n2)cc1 | -0.23
Cc1ccccc1OCCCC(=O)NCc1ccco1 | 15.7
O=C(Nc1nc2ccccc2[nH]1)c1cc2ccccc2o1 | 34.8
C/C(=N\Nc1nc2ccccc2[nH]1)c1ccccn1 | 78.5
CCOc1ncccc1C(=O)OCc1ccc([N+](=O)[O-])cc1 | 57.5
CCn1c(N2CCN(C(=S)NC)CC2)nc2ccccc21 | -6.07
CC(C1CC1)N(Cc1ccccc1)C(=S)Nc1cccc(C(F)(F)F)c1 (stereo unspecified) | 66.8
Cc1ccc2c(c1)N=C(c1ccc(F)cc1)CO2 | 30.4
COc1ccc(C2=Nc3cc(C)ccc3OC2)cc1 | 23.2
Clc1ccc(C2=Nc3cc(Cl)ccc3OC2)cc1 | 15.6
Cc1ccc2c(c1)N=C(c1ccc(Cl)cc1)CO2 | 29
Cc1cc(=O)[nH]c(SCC(=O)N2CCC(Cc3ccccc3)CC2)n1 | 0.43
CCN(C(=O)c1cc2cc3ccc(C)cc3nc2o1)c1ccc(OC)cc1 | 75.9
CS(=O)(=O)N1CCC(C(=O)N2CCN(c3ccc(F)cc3)CC2)CC1 | -0.02

Compound | inhibition [%]
O=C(NCC(=O)N1CCc2ccccc2C1)c1ccc(Cl)cc1Cl | 7.88
O=C(c1cc([N+](=O)[O-])ccc1N1CCCCC1)N1CCc2ccccc21 | 21
O=C(c1cc([N+](=O)[O-])ccc1Cl)N1CCc2ccccc21 | 43
C/C(CC(=O)Nc1ccc(Cl)cc1Cl)=N\NC(=O)c1ccco1 | 62.2
Cc1c2ccccc2nc2c(F)c(N(C)C)c(F)c(F)c12 | 67.8
Cc1c2ccccc2nc2c(F)c(NC(C)C)c(F)c(F)c12 | 25.6
CCCn1c(NC(=O)c2cccc(S(=O)(=O)N3CCCC3)c2)nc2ccccc21 | 12.3
Cc1[nH][nH]c(=O)c1N=Nc1ccccc1Cl | 2.18
Cc1[nH]n(S(=O)(=O)c2ccccc2)c(=O)c1N=Nc1cccc(Cl)c1 | 70.6
C#CCOCCOCCOCCNc1nc(N2CCN(C(=O)[C@H](CCC(=O)O)n3cc([C@@H](N)[C@H](C)CC)nn3)CC2)nc(N2CCN(C(=O)[C@H](CCCCN)n3cc([C@@H](N)CC(N)=O)nn3)CC2)n1 | -0.95
CCOC(=O)Cn1c(=O)cc(C)c2cccc(C)c21 | 78.8
Cc1cccc2c(=O)c(Br)c(C)n(Cc3ccccc3)c12 | -19.5
CC(NC(=S)NC(=O)c1ccccc1)c1ccccc1 (stereo unspecified) | 38.7
COc1ccc(OC)c(C2Nc3ccccc3NC3=C2C(=O)CC(C)(C)C3)c1 (stereo unspecified) | 3.61
Cc1ccc(C)c(NC(=O)CN(C)C(=O)C2=NNC(=O)CC2)c1 | 10.7
CC(C)(C)NC(=O)COC(=O)c1cc(Cl)ccc1[N+](=O)[O-] | 70.2
NS(=O)(=O)c1ccc(NC(=O)COC(=O)c2cc(Cl)ccc2[N+](=O)[O-])cc1 | 16.2
O=C(C1=C(O)C(=O)N(CCCn2ccnc2)C1c1ccc(F)cc1)c1ccco1 (stereo unspecified) | 1.68
CC(C)(C)NS(=O)(=O)c1ccc(NC(=O)C2CC(=O)N(CCc3ccc(F)cc3)C2)cc1 (stereo unspecified) | 6.94
COc1ccc(CCN2CC(C(=O)NCC3(O)CCCCC3)CCC2=O)cc1 (stereo unspecified) | -4.96
Cc1cc(N2CCOCC2)nc(NCc2ccccc2)n1 | 15.7
Cc1cc(N2CCN(c3ccccc3)CC2)nc(NCc2ccccc2)n1 | 36.7
Cc1cc(Nc2ccccc2)nc(NCc2ccccc2)n1 | 69.7
Cc1cc(OC2CCCCC2)nc(NCc2ccccc2)n1 | 29.8

Compound | inhibition [%]
Cc1ccc(SCCC(=O)OCC(=O)Nc2ccc(C(N)=O)cc2)cc1 | -4.28
COc1cc(S(=O)(=O)Nc2ccncc2)ccc1F | -1.45
COc1cccc(Nc2nc3cc(OC)ccc3cc2C#N)c1 | 2.07
O=C(Nc1nn[nH]n1)c1cc(-c2ccc(Cl)c(Cl)c2Cl)nc2ccccc12 | 28.1
Cc1cc2[nH]c(=O)c(=O)[nH]c2cc1S(=O)(=O)N(C)C1CCCCC1 | 13.6
CC(C)OC(=O)CCCN1C(=O)c2ccc(N)cc2C1=O | -10.2
O=C(O)CN1C(=O)CSC1=S | -1.21
COC(=O)C1=C(C)NC(C)=C(C(=O)OC)C1C(=O)OC1CCCCC1=O (stereo unspecified) | -9.56
CCOC(=O)C1CCN(CC(=O)Nc2c(C(=O)OC)[nH]c3cccc(C)c23)CC1 | 2.06
CCOC(=O)N1c2ccccc2Sc2ccccc21 | 11.9
CC(=O)NCC(=O)OCC(=O)N1c2ccccc2Sc2ccccc21 | 15.6
COc1cccc(CN(C)C(=O)Cc2c[nH]c3ccccc23)c1OC | 5.31
CCOC(=O)C1=C(COC(=O)c2ccc(C)s2)NC(=O)NC1C (stereo unspecified) | 11.3
CCS(=O)(=O)N1N=C(c2cccc(NS(C)(=O)=O)c2)CC1c1ccccc1 (stereo unspecified) | 36.4
Cc1nn(-c2nc3ccccc3[nH]2)c(=O)c2ccccc12 | 34
Cc1nn(-c2nc3ccccc3s2)c(N)c1-c1ccc(Cl)cc1 | -4.69
Cc1cc(C(=O)COC(=O)COc2ccc(C#N)cc2)c(C)n1C1CC1 | 47
CCC(=O)c1ccc(OCC(=O)OCC(=O)c2cc(C)n(CC3CCCO3)c2C)cc1 (stereo unspecified) | 70.2
CC(C)c1ccc(NC(=O)C2CCCN2S(=O)(=O)c2ccccc2F)cc1 (stereo unspecified) | -6.6
O=c1[nH]c(O)c(C=Nc2ccc(F)c(Cl)c2)c(=O)[nH]1 | 4.76
CC1=Nc2ccccc2/C1=C/c1c(O)[nH]c(=O)[nH]c1=O | 1.63
O=C(Nc1cccc(Cl)c1)c1nc[nH]c1C(=O)NCc1ccccc1 | 78.3
CCCNC(=O)N1CCC(Cc2ccccc2)CC1 | 67.7
Cc1cc(C(=O)N2CCC(Cc3ccccc3)CC2)c(C)o1 | 15.3

Compound | inhibition [%]
O=C(c1cccs1)N1CCC(Cc2ccccc2)CC1 | 11.9
CCOCC(=O)N1CCC(Cc2ccccc2)CC1 | 47.1
O=C(O)CCCC(=O)N1CCN(c2ncccn2)CC1 | -16.3
COc1ccc(-n2cc(C(=O)c3cc4ccccc4oc3=O)c(C(C)=O)n2)cc1 | 19.3
COc1ccc(CCNC(=O)c2cccc(S(=O)(=O)N3CCOCC3)c2)cc1OC | 16
O=C(COC(=O)c1nc(Cl)ccc1Cl)c1ccc[nH]1 | 4.28
O=C(Cc1ccc(Br)cc1)OCC(=O)c1ccc[nH]1 | 79.4
O=C(Cc1ccc(Cl)c(Cl)c1)OCC(=O)c1ccc[nH]1 | 70.6
O=C(COC(=O)c1ccc[nH]c1=O)c1ccc(Cl)s1 | 21.8
CC(=O)N1c2ccc(S(=O)(=O)NCC3CCC(C(=O)NCc4ccccc4)CC3)cc2CC1C (stereo unspecified) | 14.7
COc1ccc(CC2C(=O)N(C)C(=O)N(C)C2=O)c(OC)c1 | -3.03
O=C/C(=C\Nc1ccc(Cl)cn1)c1nc2cc(Cl)ccc2o1 | 58.2
CC(=O)COc1ccc2c(-c3cccc([N+](=O)[O-])c3)cc(=O)oc2c1 | -17.4
COC(=O)C(C)Oc1ccc2c(-c3cccc([N+](=O)[O-])c3)cc(=O)oc2c1 (stereo unspecified) | 67.4
COc1ccc(-c2cc3ccc(OCC(C)=O)cc3oc2=O)cc1 | 15.4
COc1ccc(-c2cc(=O)oc3cc(OCC(C)=O)ccc23)cc1 | 36.8
COc1ccc(-c2cc3ccc(OC(C)C(=O)O)cc3oc2=O)cc1 (stereo unspecified) | -4.62
COc1ccc(-c2cc(=O)oc3cc(OCC(=O)N(C)C)ccc23)cc1 | -18.8
CC(Oc1ccc2cc(-c3ccccc3)c(=O)oc2c1)C(=O)NCC1CCC(C(=O)O)CC1 (stereo unspecified) | 4.91
COc1ccc(-c2cc3ccc(OCC(N)=O)cc3oc2=O)cc1OC | 17.8
